# Data taken from paper PMC8136818, “Evolving origin-of-transfer sequences on staphylococcal conjugative and mobilizable plasmids—who’s mimicking whom?”.
# T1: SmpO45 (Staphylococcus aureus plasmid pWBG745, UniProt UPI0001BEA8D3 1-84)
# T1 sequence: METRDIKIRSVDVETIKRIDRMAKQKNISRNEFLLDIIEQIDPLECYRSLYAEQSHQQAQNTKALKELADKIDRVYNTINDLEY
# T2: SmpOUNa (plasmid pC02)
# T2 chain: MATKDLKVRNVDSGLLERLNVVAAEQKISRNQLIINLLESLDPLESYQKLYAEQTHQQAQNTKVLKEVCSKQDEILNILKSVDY
# T3: SmpO408 (Staphylococcus aureus M0408)
# T3 chain: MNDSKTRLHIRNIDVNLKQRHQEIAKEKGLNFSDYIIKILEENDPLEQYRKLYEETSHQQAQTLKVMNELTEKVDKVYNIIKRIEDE
# T4: SmpOSep (Staphylococcus epidermidis VCU120)
# T4 chain: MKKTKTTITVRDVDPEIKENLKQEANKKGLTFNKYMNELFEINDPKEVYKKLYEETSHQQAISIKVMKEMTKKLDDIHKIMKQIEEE
# T5: SmpO49-F7K (Staphylococcus aureus plasmid pWBG749, UniProt UPI0001BEA96A 1-84, F7K)
# T5 sequence: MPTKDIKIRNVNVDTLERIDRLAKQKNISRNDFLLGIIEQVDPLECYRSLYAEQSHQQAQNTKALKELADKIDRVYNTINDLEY
# T6: SmpO49 (Staphylococcus aureus plasmid pWBG749, UniProt UPI0001BEA96A 1-84)
# T6 sequence: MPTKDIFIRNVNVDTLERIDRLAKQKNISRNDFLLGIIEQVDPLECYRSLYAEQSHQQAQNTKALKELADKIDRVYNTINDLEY
# What was measured:
# Details in all cases: protein: recombinant; tags: His6-TEV, cleaved; chain copies: 4
# [1] = biological target: T1, SmpO45; assay: SPR (ReDCaT); 250 mM NaCl; 10 mM HEPES, 3 mM EDTA, 0.05% Tween 20, NaCl 150 mM (SmpO49 screens), 300 mM (SmpO45, SmpO408, SmpOUNa screens) or 250 mM (Table S4); pH and temperature not stated; protein 1 uM; high values mean tight binding
# [2] = biological target: T1, SmpO45; assay: SPR (ReDCaT); 300 mM NaCl; 10 mM HEPES, 3 mM EDTA, 0.05% Tween 20, NaCl 150 mM (SmpO49 screens), 300 mM (SmpO45, SmpO408, SmpOUNa screens) or 250 mM (Table S4); pH and temperature not stated; protein 1 uM; high values mean tight binding
# Method in brief: (§1)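 Tag-cleaved protein, expressed in E. coli BL21(DE3)pLysS and purified by nickel-affinity and size-exclusion chromatography, was screened on a Biacore T200 SA chip by reusable DNA capture. OriT oligonucleotides were captured at 1 μM on Fc2, with a control linker on Fc1. Protein at 1 μM was injected at 30 μl/min (60 s contact, 60 s dissociation) in 10 mM HEPES, 300 mM NaCl, 3 mM EDTA, 0.05% Tween 20. DNA binding is reported as %Rmax.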
# [3] = biological target: T2, SmpOUNa; assay: SPR (ReDCaT); 250 mM NaCl; 10 mM HEPES, 3 mM EDTA, 0.05% Tween 20, NaCl 150 mM (SmpO49 screens), 300 mM (SmpO45, SmpO408, SmpOUNa screens) or 250 mM (Table S4); pH and temperature not stated; protein 1 uM; high values mean tight binding
# [4] = biological target: T3, SmpO408; assay: as above
# [5] = biological target: T4, SmpOSep; assay: as above
# [6] = biological target: T5, SmpO49-F7K; assay: as above
# [7] = biological target: T6, SmpO49; assay: SPR (ReDCaT); 150 mM NaCl; 10 mM HEPES, 3 mM EDTA, 0.05% Tween 20, NaCl 150 mM (SmpO49 screens), 300 mM (SmpO45, SmpO408, SmpOUNa screens) or 250 mM (Table S4); pH and temperature not stated; protein 1 uM; high values mean tight binding
# Method in brief: as §1, with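 “150” for “300”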
# [8] = biological target: T2, SmpOUNa; assay: SPR (ReDCaT); 300 mM NaCl; 10 mM HEPES, 3 mM EDTA, 0.05% Tween 20, NaCl 150 mM (SmpO49 screens), 300 mM (SmpO45, SmpO408, SmpOUNa screens) or 250 mM (Table S4); pH and temperature not stated; protein 1 uM; high values mean tight binding
# Method in brief: as §1
binder,measurement,setting,value
ossA45 (dsDNA) DNA 1: ATTGTGGGGTCACTTT DNA 2: AAAGTGACCCCACAAT,binding signal,[1],37.5 %Rmax
same,binding signal,[2],36.5 ± 3.64 %Rmax
same,binding signal,[3],7.1 %Rmax
same,binding signal,[4],10.7 %Rmax
same,binding signal,[5],2.9 %Rmax
same,binding signal,[6],31.3 %Rmax
ossB45 (dsDNA) DNA 1: AATATGGGGTCATATT DNA 2: AATATGACCCCATATT,binding signal,[1],21.6 %Rmax
same,binding signal,[3],1.4 %Rmax
same,binding signal,[4],0.9 %Rmax
same,binding signal,[5],0.5 %Rmax
same,binding signal,[6],26.1 %Rmax
ossAUNa (dsDNA) DNA 1: GTGACCCCCATAAGAT DNA 2: ATCTTATGGGGGTCAC,binding signal,[1],1.6 %Rmax
same,binding signal,[3],12.4 %Rmax
same,binding signal,[4],2.9 %Rmax
same,binding signal,[6],3.5 %Rmax
ossBUNa (dsDNA) DNA 1: AAAATGGGTACATATT DNA 2: AATATGTACCCATTTT,binding signal,[1],0.8 %Rmax
same,binding signal,[5],1.5 %Rmax
ossB408 (dsDNA) DNA 1: TAATAGGTGGCAAATT DNA 2: AATTTGCCACCTATTA,binding signal,[1],0.4 %Rmax
same,binding signal,[4],34.2 %Rmax
OT45.3 (dsDNA) DNA 1: GACACTATAGTTTATTGTGGGGTCACTTTA DNA 2: TAAAGTGACCCCACAATAAACTATAGTGTC,binding signal,[2],29.5 ± 1.43 %Rmax
OT45.4 (dsDNA) DNA 1: TTTATTGTGGGGTCACTTTAAATTCTTTAA DNA 2: TTAAAGAATTTAAAGTGACCCCACAATAAA,binding signal,[2],29.4 ± 1.33 %Rmax
OT45.5 (dsDNA) DNA 1: GGTCACTTTAAATTCTTTAAAACCCTTGAA DNA 2: TTCAAGGGTTTTAAAGAATTTAAAGTGACC,binding signal,[2],17.8 ± 1.2 %Rmax
OT45.9 (dsDNA) DNA 1: TTGCCAGCCACCCCATAAAATATGGGGTCA DNA 2: TGACCCCATATTTTATGGGGTGGCTGGCAA,binding signal,[2],0.769 ± 0.108 %Rmax
OT45.10 (dsDNA) DNA 1: CCCCATAAAATATGGGGTCATATTTCCCTT DNA 2: AAGGGAAATATGACCCCATATTTTATGGGG,binding signal,[2],31.8 ± 2.19 %Rmax
OT45.11 (dsDNA) DNA 1: TATGGGGTCATATTTCCCTTATGCTCTTAC DNA 2: GTAAGAGCATAAGGGAAATATGACCCCATA,binding signal,[2],21.2 ± 1.26 %Rmax
ossA45-1 (dsDNA) DNA 1: TTTGTGGGGTCACTTT DNA 2: AAAGTGACCCCACAAA,binding signal,[2],42.58 ± 0.128 %Rmax
ossA45-2 (dsDNA) DNA 1: AATGTGGGGTCACTTT DNA 2: AAAGTGACCCCACATT,binding signal,[2],32.56 ± 0.0519 %Rmax
ossA45-3 (dsDNA) DNA 1: ATAGTGGGGTCACTTT DNA 2: AAAGTGACCCCACTAT,binding signal,[2],31.73 ± 0.268 %Rmax
ossA45-4 (dsDNA) DNA 1: ATTCTGGGGTCACTTT DNA 2: AAAGTGACCCCAGAAT,binding signal,[2],33.4 ± 0.753 %Rmax
ossA45-5 (dsDNA) DNA 1: ATTGAGGGGTCACTTT DNA 2: AAAGTGACCCCTCAAT,binding signal,[2],13.5 ± 0.663 %Rmax
ossA45-9 (dsDNA) DNA 1: ATTGTGGGCTCACTTT DNA 2: AAAGTGAGCCCACAAT,binding signal,[2],0.616 ± 0.0355 %Rmax
ossA45-10 (dsDNA) DNA 1: ATTGTGGGGACACTTT DNA 2: AAAGTGTCCCCACAAT,binding signal,[2],6.42 ± 0.416 %Rmax
ossA45 C11G (dsDNA) DNA 1: ATTGTGGGGTGACTTT DNA 2: AAAGTCACCCCACAAT,binding signal,[2],0.641 ± 0.0361 %Rmax
ossA45-12 (dsDNA) DNA 1: ATTGTGGGGTCTCTTT DNA 2: AAAGAGACCCCACAAT,binding signal,[2],7.81 ± 0.57 %Rmax
ossA45-13 (dsDNA) DNA 1: ATTGTGGGGTCAGTTT DNA 2: AAACTGACCCCACAAT,binding signal,[2],30.8 ± 1.19 %Rmax
ossA45-14 (dsDNA) DNA 1: ATTGTGGGGTCACATT DNA 2: AATGTGACCCCACAAT,binding signal,[2],38.9 ± 1.1 %Rmax
ossA45-15 (dsDNA) DNA 1: ATTGTGGGGTCACTAT DNA 2: ATAGTGACCCCACAAT,binding signal,[2],38.6 ± 1.09 %Rmax
ossA45-16 (dsDNA) DNA 1: ATTGTGGGGTCACTTA DNA 2: TAAGTGACCCCACAAT,binding signal,[2],43.4 ± 1.14 %Rmax
OT49.3 (dsDNA) DNA 1: GACACTAGGTGTTTTTATGATATCACTATG DNA 2: CATAGTGATATCATAAAAACACCTAGTGTC,binding signal,[7],18.8 ± 0.402 %Rmax
OT49.4 (dsDNA) DNA 1: GTTTTTATGATATCACTATGAAATGTCCTA DNA 2: TAGGACATTTCATAGTGATATCATAAAAAC,binding signal,[7],17 ± 0.325 %Rmax
OT49.10 (dsDNA) DNA 1: CTATCATTGTCCGATGATAGCAAATTCCCC DNA 2: GGGGAATTTGCTATCATCGGACAATGATAG,binding signal,[7],0.584 ± 0.045 %Rmax
OT49.11 (dsDNA) DNA 1: CCGATGATAGCAAATTCCCCTTATGCTCTT DNA 2: AAGAGCATAAGGGGAATTTGCTATCATCGG,binding signal,[7],0.467 ± 0.033 %Rmax
OT49.12 (dsDNA) DNA 1: GATGATAGCAAATTCCCCTTATGCTCTTAC DNA 2: GTAAGAGCATAAGGGGAATTTGCTATCATC,binding signal,[7],0.431 ± 0.0378 %Rmax
ossA49 (dsDNA) DNA 1: TTTATGATATCACTAT DNA 2: ATAGTGATATCATAAA,binding signal,[7],26 ± 1.13 %Rmax
same,binding signal,[5],1.2 %Rmax
ossA49-1 (dsDNA) DNA 1: ATTATGATATCACTAT DNA 2: ATAGTGATATCATAAT,binding signal,[7],26.7 ± 1.94 %Rmax
ossA49-2 (dsDNA) DNA 1: TATATGATATCACTAT DNA 2: ATAGTGATATCATATA,binding signal,[7],26.3 ± 1.74 %Rmax
ossA49-3 (dsDNA) DNA 1: TTAATGATATCACTAT DNA 2: ATAGTGATATCATTAA,binding signal,[7],26.8 ± 1.8 %Rmax
ossA49-4 (dsDNA) DNA 1: TTTTTGATATCACTAT DNA 2: ATAGTGATATCAAAAA,binding signal,[7],12.1 ± 1.41 %Rmax
ossA49-5 (dsDNA) DNA 1: TTTAAGATATCACTAT DNA 2: ATAGTGATATCTTAAA,binding signal,[7],6.94 ± 0.948 %Rmax
ossA49-12 (dsDNA) DNA 1: TTTATGATATCTCTAT DNA 2: ATAGAGATATCATAAA,binding signal,[7],5.13 ± 0.452 %Rmax
ossA49-13 (dsDNA) DNA 1: TTTATGATATCAGTAT DNA 2: ATACTGATATCATAAA,binding signal,[7],18.1 ± 1.02 %Rmax
ossA49-14 (dsDNA) DNA 1: TTTATGATATCACAAT DNA 2: ATTGTGATATCATAAA,binding signal,[7],24.9 ± 1.06 %Rmax
ossA49-15 (dsDNA) DNA 1: TTTATGATATCACTTT DNA 2: AAAGTGATATCATAAA,binding signal,[7],26.8 ± 1.07 %Rmax
ossA49-16 (dsDNA) DNA 1: TTTATGATATCACTAA DNA 2: TTAGTGATATCATAAA,binding signal,[7],24.8 ± 1.07 %Rmax
OTUNa For/Rev_13 (dsDNA) DNA 1: TTTAAAACCCTTGAAATATCTGGCTTCGCC DNA 2: GGCGAAGCCAGATATTTCAAGGGTTTTAAA,binding signal,[8],2.14 ± 0.24 %Rmax
OTUNa For/Rev_14 (dsDNA) DNA 1: TTGAAATATCTGGCTTCGCCAGATTACCCA DNA 2: TGGGTAATCTGGCGAAGCCAGATATTTCAA,binding signal,[8],1.29 ± 0.0865 %Rmax
OTUNa For/Rev_15 (dsDNA) DNA 1: TGGCTTCGCCAGATTACCCATTATAAAATG DNA 2: CATTTTATAATGGGTAATCTGGCGAAGCCA,binding signal,[8],5.46 ± 0.605 %Rmax
